Results from PubChem BioAssay (Tox21).
Several values for one entry are separate records, joined by “and”; a condition that tells them apart may be missing. Equal values may be shown once. Records with an inconclusive call do not appear. Where a call stands in place of a potency, no number is given. Activity calls are given as the source filed them. The call rests on the fitted dose curve; in most records, active means well fitted cell-killing curve with a large enough effect in the repeat runs; inconclusive means weak or mixed curves; inactive means flat fitted curve, though single readings scatter.

Experiment: qHTS assay to identify small molecule antagonists of the estrogen related receptor (ERR) signaling pathway from Tox21 library - cell viability counter screen (AID 1224834); further: nearly all actives have a fitted effect of over 30% in size
Conditions: ERR reporter cells viability, CellTiter-Fluor, 17.5 h; series mostly up to 92.4 µM
Excerpt: National Center for Advancing Translational Sciences [NCATS]
NIH Chemical Genomics Center [NCGC]
U.S. Environmental Protection Agency [EPA]
National Institutes of Environmental Health Sciences [NIEHS]
National Toxicology Program [NTP]
U.S. Food and Drug Administration [FDA]
Estrogen related receptors (ERRs), the first orphan nuclear receptors discovered, play an important role in the control of cellular energy metabolism. ERRs are required for high-energy production in response to the environmental challenges. ERR-alpha was also identified as an adverse marker for breast cancer progression; ERR-alpha-positive tumors have a poor prognosis. To screen and to identify environmental compounds that perturb the ERR signaling pathways could provide valuable information for potential therapeutic or preventive measures in the treatment of metabolic disease. To differentiate true ERR antagonists or agonist from cytotoxic substances, the assay is multiplexed with cell viability assay.
Tox21 Assay Protocol Summary:
The ERR cells were dispensed at 2,000 cells/5 ul/well in 1536-well white plates using a Multidrop dispenser. After the assay plates were incubated at a 37 C/5% CO2 incubator for 6 hours, 23 nL of compounds dissolved in DMSO, positive and negative controls or DMSO only was transferred to the assay plate by a pin tool. The plates were incubated at 37 C for 17.5 hours. 1 ul/well of CellTiter-Fluor reagent was added into the assay plates using a Flying Reagent Dispenser. After 30-minute incubation at 37 C/5% CO2, the fluorescence intensity in the plates was measured using a ViewLux plate reader.
Potency means the concentration at half of the fitted maximal effect.

SMILES | Potency
O=C(O)Cc1ccc2c(c1)C(=O)c1ccccc1CO2 | inactive
CCCCCC/C=C\CCCCCCCC(=O)O | inactive
CCC(C)[O-].CCC(C)[O-].CCOC(=O)/C=C(/C)[O-].[Al+3] | inactive
c1cnccn1 | inactive
COc1cc(C)ccc1O | inactive
Nc1ccc(NCCO)c([N+](=O)[O-])c1 | 48.6 µM (active)
OC[C@@H](O)[C@@H](O)CO | inactive
COC(C)=O | inactive
C=Cc1ccccc1C=C | inactive
CC(=O)[C@H]1CC[C@H]2[C@@H]3CCC4=CC(=O)CC[C@]4(C)[C@H]3CC[C@]12C | 30.5 µM (active) and 30.6 µM (active)
O=C1NC(=O)[C@@H]2CC=CC[C@H]12 | inactive
C#C[C@]1(O)CC[C@H]2[C@@H]3[C@H](C)CC4=C(CCC(=O)C4)[C@H]3CC[C@@]21C | inactive
O=S(=O)(O)c1ccc(Nc2nc(Nc3ccc(/C=C/c4ccc(Nc5nc(Nc6ccc(S(=O)(=O)O)cc6)nc(N(CCO)CCO)n5)cc4S(=O)(=O)O)c(S(=O)(=O)O)c3)nc(N(CCO)CCO)n2)cc1 | inactive
CCCCCCCC/C=C\CCCCCCCCN | inactive
CC[N+](CC)(CC)CCOC(=O)C(C1CCCC1)C1CCCC1 | inactive
CC(=O)OCC=C(C)C | inactive
COC(=O)c1ccccc1OC | inactive
CCCCCc1ccc(Cl)cc1 | inactive
Cc1cc(=O)oc2cc(O)cc(O)c12 | inactive
O=C(/C=C/c1ccccc1)OC/C=C/c1ccccc1 | inactive

SMILES | Potency
O=c1[nH]c(=O)n([C@H]2C[C@H](O)[C@@H](CO)O2)cc1F | inactive
O=[N+]([O-])c1cccc(C(F)(F)F)c1 | inactive
OCC(F)(F)F | inactive
CCCCCCCC | inactive
CCOC(=O)Cn1cccc1-c1nc(-c2ccc(OC)cc2)c(-c2ccc(OC)cc2)s1 | inactive
O=C1CCc2ccc(OCCCCN3CCN(c4cccc(Cl)c4Cl)CC3)cc2N1 | 26.6 µM (active)
CCCC[P+](C)(CCCC)CCCC | inactive
OC[C@H]1O[C@H](O[C@H]2O[C@H](CO)[C@@H](O)[C@H](O)[C@H]2O)[C@H](O)[C@@H](O)[C@@H]1O | inactive
COCCOc1cc2cc(C(=O)NC3CCN(C(C)C)CC3)n(CC(=O)Nc3ccc(Cl)cn3)c2cn1 | inactive
Clc1sc(Cl)c(Cl)c1Cl | inactive
C=CC(=O)OCCOC(=O)C=C | inactive
Cc1c(C)c2c(c(C)c1OC(=O)c1cccnc1)CC[C@@](C)(CCC[C@H](C)CCC[C@H](C)CCCC(C)C)O2 | inactive
Cc1ccc(O)c(O)c1 | 47.2 µM (active)
CC/C=C\CCCCCO | inactive
CC(C(=O)O)c1ccc2c(c1)[nH]c1ccc(Cl)cc12 (stereo not given) | inactive
C=C(C)C(=O)OCCCCCCCCCC | inactive
O=[N+]([O-])c1ccc(O)cc1C(F)(F)F | 15.4 µM (active)
CCCCOC(=O)CC | inactive
CN(C)Cc1ccccc1O | inactive
[Cu+] | inactive
